FMDV antiviral = Primary qHTS Assay for Foot and Mouth Disease Virus Antivirals against NCGC Sytravon and CBC Compound Libraries: Firefly Luciferase Signal; FMDV antiviral cell assay, firefly luciferase signal; Potency, µM (top dose mostly 57.5 µM), without a hit: at the top dose activity change, negative = inhibition, actives largely listed as inhibitors; actives 0.23% (n = 120,000); also: nearly all actives have a fitted effect of over 60% in size
FMDV RLuc = Primary qHTS Assay for Foot and Mouth Disease Virus Antivirals against NCGC Sytravon and CBC Compound Libraries: Renilla Luciferase Signal | FMDV replicon cells, Renilla luciferase signal | Potency, µM (titrated, usually from 57.5 µM), for inactives: top-dose activity change, negative = inhibition, usual class: inhibitors | actives 0.32% (n = 120,000) | AID 1745857, 2022; also: nearly all actives have a fitted effect of over 55% in size
Numbers without * were called inactive; ! = a repeat was not active; [ ] = another dose, or the depositor's remark. Shown are actives, neighbours in structure and some others; about 0.4% of the full set was active somewhere. Calls follow the shape of the full dose curve. % is scaled to controls: 0 for no effect and ±100 for the full control effect; potency is read from the fitted curve at half-maximal effect.

What do the screens show for `Cc1cccc(NC(=O)c2cc(-c3ccc(C)o3)nc3ccccc23)c1`?
FMDV antiviral: 20%; FMDV RLuc: -8%

What do the screens show for `COc1ccc2cc(C(=O)NCC(C)N3CCCC3)c(C)nc2c1` (stereo not drawn)?
FMDV antiviral: 23%; FMDV RLuc: -5%

What do the screens show for `CC1=C2C(=O)CC(c3ccc(Cl)cc3)CC2=Nc2ccccc2N1` (stereo not drawn)?
FMDV antiviral: 8.9µM*; FMDV RLuc: 10µM*

Results for O=C(c1cccc2ccccc12)N1CCC(c2nc3ccccc3o2)CC1 ?
FMDV antiviral: inconclusive; FMDV RLuc: 42%

What do the screens show for `COc1ccc(NC(=O)CN2CCN(c3nc(-c4ccco4)c4c(c3C#N)CCC4)CC2)cc1`?
FMDV antiviral: -6%; FMDV RLuc: 1%

How did Cc1ccccc1OCC(=O)Nc1ccc2nc(SCCOc3ccccc3)sc2c1 do in these assays?
FMDV antiviral: -11%; FMDV RLuc: -1%

What do the screens show for `CCN1CCN(c2ncnc3c2cnn3-c2cc(Cl)ccc2C)CC1`?
FMDV antiviral: -11%; FMDV RLuc: -12%

Results for Cc1nc2cc(NS(=O)(=O)c3cccc(Cl)c3)ccc2o1 ?
FMDV antiviral: -1%; FMDV RLuc: 121%

How did CCCNc1ncnc2onc(-c3ccc(C)cc3)c12 do in these assays?
FMDV antiviral: 8%; FMDV RLuc: 15%

Results for O=C(Nc1ccc(C23CC4CC(CC(C4)C2)C3)cc1)c1cccc(Cl)c1 ?
FMDV antiviral: 0.35µM*; FMDV RLuc: -2%

What do the screens show for `O=C(CSc1ccc(N2CCC(C(=O)N3CCCCC3)CC2)nn1)Nc1ccc2c(c1)CCC2`?
FMDV antiviral: 4µM*; FMDV RLuc: 3.2µM*

Results for O=C(Nc1nc(-c2ccc(Br)s2)cs1)C1CC1 ?
FMDV antiviral: 0%; FMDV RLuc: 11%

Results for COc1cc(-c2noc(-c3ccc(Br)cc3)n2)cc(OC)c1OC ?
FMDV antiviral: 7%; FMDV RLuc: -1%

How did CC(C)n1ncc2cc(NC(=O)c3cc(S(=O)(=O)N4CCCCC4)ccc3N3CCCC3)cnc21 do in these assays?
FMDV antiviral: -15%; FMDV RLuc: 1%

How did CC(=O)N1c2ccccc2C(=O)C1N1CCN(c2cccc(C(F)(F)F)c2)CC1 (stereo not drawn) do in these assays?
FMDV antiviral: -22%; FMDV RLuc: -17%

What do the screens show for `CCCc1cc(=O)oc2cc(OS(=O)(=O)c3ccccc3F)ccc12`?
FMDV antiviral: 139%; FMDV RLuc: 33%

How did O=C(NCC(c1ccccc1)c1ccccc1)c1nn(-c2ccccc2Cl)nc1CO do in these assays?
FMDV antiviral: inconclusive; FMDV RLuc: 28µM*!

Results for CCCCCCNc1nc2c(c(=O)n(C)c(=O)n2C)n1Cc1cccc(C)c1 ?
FMDV antiviral: 0%; FMDV RLuc: -7%

What do the screens show for `CCCc1cc(=O)[nH]c(SC(C)C(=O)NC(=O)NC2CCCCC2)n1` (stereo not drawn)?
FMDV antiviral: 10µM*; FMDV RLuc: inconclusive

Results for CCCCOC(=O)c1cccc(NC(=O)c2cc3ccccc3o2)c1 ?
FMDV antiviral: 8.9µM*; FMDV RLuc: -13%

Results for CC(=O)N1CCN(Cc2coc(-c3ccc(Cl)cc3)n2)CC1 ?
FMDV antiviral: 12%; FMDV RLuc: inconclusive

Results for COc1ccc(-c2c(C)c3cc(OC(C)=O)ccc3oc2=O)cc1 ?
FMDV antiviral: 60%; FMDV RLuc: 73%

What do the screens show for `COC(=O)c1ccc(Oc2c(C)oc3cc(OCc4ccc(F)cc4)ccc3c2=O)cc1`?
FMDV antiviral: 4%; FMDV RLuc: -4%

How did COc1ccc(CNC(=O)c2nccnc2N)cc1OC do in these assays?
FMDV antiviral: 6%; FMDV RLuc: 9%

What do the screens show for `CCOc1ccc(-c2cc(C(=O)O)c3ccccc3n2)cc1`?
FMDV antiviral: 56%; FMDV RLuc: inconclusive

How did COCc1c(C(=O)NCC(c2ccco2)N2CCCC2)sc2cccc(F)c12 (stereo not drawn) do in these assays?
FMDV antiviral: 6%; FMDV RLuc: 2%

Results for CCOC(=O)CCc1c(C)c2ccc(OCC(=O)C(C)(C)C)c(C)c2oc1=O ?
FMDV antiviral: 2.8µM*; FMDV RLuc: 18%

Assay outcomes: PubChem BioAssay, National Center for Advancing Translational Sciences (NCATS)
